Assay outcomes: PubChem, several laboratories
In the library only some 1.3% were active in any assay of this set; here they are far more common.
PKA-R2B act – PKA-R2B complex activation; PKA-R2B holoenzyme dissociation, Cy5-IP20 fluorescence polarization; R2B truncated from residue 108, S112A mutant; 0% DMSO only, 100% 113 µM cGMP; activation, % at 11.4 µM; hit rate 0.079% among 340,000; AID 504700;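 active = activation above a cutoff set at the mean over all compounds plus 3 SD, cut at about 18% in these data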;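 note: higher means more holoenzyme dissociation and a rise in polarization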
Neddyl block – inhibitors of human cullin neddylation. inhibition, % at 25 µM. TR-FRET cullin neddylation, biochemical. hit rate 0.58% among 360,000; in the data active = inhibition above about 36%
Target sequence (P61081 whole entry, looked up): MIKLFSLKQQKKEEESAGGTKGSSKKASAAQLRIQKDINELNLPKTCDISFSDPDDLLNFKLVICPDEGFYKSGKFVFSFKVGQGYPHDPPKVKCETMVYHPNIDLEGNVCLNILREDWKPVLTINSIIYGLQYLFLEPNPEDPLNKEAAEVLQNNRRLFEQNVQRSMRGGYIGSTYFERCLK
Target sequence (Q13564 whole entry, looked up): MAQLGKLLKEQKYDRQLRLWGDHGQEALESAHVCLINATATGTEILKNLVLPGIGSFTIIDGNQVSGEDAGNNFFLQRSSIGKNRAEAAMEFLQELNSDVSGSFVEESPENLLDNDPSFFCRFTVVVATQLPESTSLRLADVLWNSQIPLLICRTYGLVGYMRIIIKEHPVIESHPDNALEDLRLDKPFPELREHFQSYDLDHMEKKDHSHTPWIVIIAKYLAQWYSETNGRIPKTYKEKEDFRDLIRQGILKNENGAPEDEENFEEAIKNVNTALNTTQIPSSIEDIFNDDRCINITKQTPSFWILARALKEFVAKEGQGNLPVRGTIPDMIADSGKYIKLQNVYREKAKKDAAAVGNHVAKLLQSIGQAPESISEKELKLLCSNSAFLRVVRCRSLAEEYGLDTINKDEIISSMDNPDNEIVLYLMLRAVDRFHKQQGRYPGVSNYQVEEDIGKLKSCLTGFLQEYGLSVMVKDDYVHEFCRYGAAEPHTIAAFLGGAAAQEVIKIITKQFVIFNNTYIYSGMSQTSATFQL
Rpn11 block – inhibitors of human proteasome Rpn11 | O00487 | human 26S proteasome, Ub4-pepOG fluorescence polarization; 20S core pre-blocked with epoxomicin | calls only at 20 µM | hit rate 0.59% among 360,000;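 active = inhibition at 20 µM, scaled to each plate's controls, above about 33%, limit read from the data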
PKA-R1A act – PKA-R1A complex activation; hit rate 0.083% among 340,000; activation, % at 11.4 µM; AID 504707; PKA-R1A dissociation, Cy5-IP20 fluorescence polarization; scaled: DMSO 0%, 113 µM cGMP 100%; P00514+P68181;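 active = percent activation above the mean of all tested compounds plus 3 SD, cut at about 19% in these data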;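 note: higher means more PKAc released from R1A so a rise in polarization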
Neddyl inh conf – cullin neddylation inhibition, confirmation | shares compounds with Neddyl block | hit rate 13% among 1,800 | calls only at 25 µM | TR-FRET cullin neddylation biochemical assay; in the data active = inhibition above about 40%;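 note: neddylation substrate is the cullin 1 ring ligase complex with SKP2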
The depositor's hits bear a star; i = inactive; / = no result given; + = active, no number.

SMILES | PKA-R2B act | Neddyl block | Rpn11 block | PKA-R1A act | Neddyl inh conf
CSc1ccccc1NC(=S)N/N=C/c1cccn1Cc1ccc(F)cc1 | -4.2 | 46.6* | i | -5.8 | i
C=CCOc1ccc(Br)cc1CNC(C)(C)C | 5.7 | -7.3 | i | 5.9 | /
Cc1cc(S(=O)(=O)NCCCN2CCOCC2)c(Cl)cc1Cl | 1.9 | 4.6 | i | -3.8 | /
CCCc1c(C)c(C#N)c2nc3ccccc3n2c1NCCCN1CCOCC1 | -13.9 | 46.0* | i | -2.7 | i
C[C@@H]1CN([C@@H](C)CO)C(=O)c2cc(/C=C/c3ccccc3)cnc2O[C@@H]1CN(C)S(=O)(=O)c1ccc(F)cc1 | -8.9 | 41.4* | i | -10.7 | i
NC(=O)c1nn(-c2ccccc2)nc1NC(=O)CN1CCCCC1 | 7.2 | 45.5* | i | -7.5 | i
CC(C)CN(C(=O)COC(=O)/C=C/c1cccs1)c1c(N)n(Cc2ccccc2)c(=O)[nH]c1=O | 9.0 | 7.8 | i | -1.1 | /
COc1ccc(C(C(=O)NC2CCCC2)N(C(=O)c2snc(C(N)=O)c2N)c2ccccc2OC)cc1OC (stereo not drawn) | 7.6 | 41.5* | i | 2.7 | /
O=C(Nc1ccc2nc(-c3ccco3)[nH]c2c1)c1cccs1 | -2.6 | 45.0* | i | -1.5 | i
O=C(NN=Cc1ccc(O)cc1O)c1ccccc1NS(=O)(=O)c1cccs1 | 0.4 | 42.5* | i | -6.0 | /
Cc1ccc(S(=O)(=O)/N=c2\ccc(Cl)cn2C(F)F)cc1 | -6.7 | -0.1 | i | 2.4 | /
Fc1cccc(Nc2nc3ccccc3n3nnnc23)c1 | -5.5 | / | i | -12.8 | /
CC(=O)Nc1cc(-c2cccc(CO)c2)cn2c(-c3ccc(F)cc3)cnc12 | / | 26.1 | i | / | /
O=C(O)Cn1nc2c3c(cccc3c1=O)-c1ccccc1-2 | -1.2 | 53.6* | i | 3.7 | i
CCCn1c(SCC(=O)N2N=C3/C(=C/c4ccc(OC)cc4)CCCC3C2c2ccc(OC)cc2)n[nH]c1=O (stereo not drawn) | -8.8 | 46.8* | i | -9.7 | i
COc1cc(NC(C)=O)ccc1-c1cc2ccccc2oc1=O | 2.5 | 41.7* | i | 0.9 | i
O=C(/C(=C(\[O-])c1ccccc1)[n+]1ccc2ccccc2c1)c1ccc(Cl)cc1 | -11.0 | -14.3 | i | 4.2 | /
O=C(CN(C(=O)c1csnn1)c1ccc(Cl)cc1)NCCc1ccccc1 | -1.4 | -0.8 | i | -4.8 | /
Cc1cccc(C)c1NC(=O)C(c1ccncc1)n1c(=O)c(-c2ccccc2)nc2ccccc21 (stereo not drawn) | / | 62.0* | / | / | +
CSCCC(c1nnnn1C1CCCCC1)N1CCN(C/C=C/c2ccccc2)CC1 (stereo not drawn) | / | -5.2 | i | / | /
CC(=O)Nc1cc(-c2ccc(C(=O)N3CCOCC3)cc2)cn2c(-c3ccc(S(C)(=O)=O)cc3)cnc12 | / | 45.0* | i | / | i
Cc1cc(C)cc(Oc2nc3ccccn3c(=O)c2/C=C(\C#N)C(=O)NC2CCS(=O)(=O)C2)c1 (stereo not drawn) | / | 47.5* | i | / | i
O=C(CNS(=O)(=O)c1ccc(Cl)c(C(F)(F)F)c1)NC1CCCCCC1 | -6.5 | 13.1 | i | 0.0 | /
O=C(N/N=C/c1sc(N2CCOCC2)nc1-c1ccccc1)c1cccc(S(=O)(=O)N2CCOCC2)c1 | -12.4 | 37.2* | / | -2.3 | /
CCS(=O)(=O)Nc1ccc(C2=NN(C(=O)c3ccco3)C(c3cccs3)C2)cc1 (stereo not drawn) | 4.2 | 42.3* | i | 11.7 | i
SMILES | PKA-R2B act | Neddyl block | Rpn11 block | PKA-R1A act | Neddyl inh conf
COc1ccc(CNC(=O)COC(=O)CN2C(=O)NC3(CCCC3)C2=O)cc1 | -1.0 | -12.5 | i | 0.7 | /
COc1cc2oc(-c3ccc(O)cc3)cc(=O)c2c(OC)c1O | -1.4 | 40.0* | i | -3.2 | i
[O-][n+]1c2ccccc2c2n1CCN1CCOC21c1ccc(Cl)cc1 (stereo not drawn) | 3.0 | -37.4 | i | 18.4 | /
CCOC(=O)C1=C(C)NC(C)=C(C(=O)OCC)C1C(=O)OCC(=O)NCc1ccccc1 | -1.4 | / | i | -3.2 | /
Cn1c(=O)c(=O)n(C)c2cc(S(=O)(=O)N3CCN(c4ccc(F)cc4)CC3)ccc21 | -3.2 | 11.1 | i | -12.1 | /
O=C(NC1CCN(Cc2ccccc2)CC1)c1ccccc1OCc1ccccc1Cl | -4.4 | 5.2 | i | -8.4 | /
CC(C)C(NS(=O)(=O)c1cccc2nsnc12)C(=O)N1CCCCC1 (stereo not drawn) | -11.7 | -37.1 | i | 8.8 | /
Cc1ncc(CC(=O)n2cc(C(=O)c3cc(F)ccc3O)cn2)s1 | -3.6 | 41.2* | i | -17.2 | i
Cn1c(/C=C/c2ccc(Br)cc2)c([N+](=O)[O-])c(=O)n(C)c1=O | 2.4 | -9.7 | i | -3.7 | /
O=C(O)c1cccc(-n2cc(-c3cccc(C(F)(F)F)c3)cn2)c1 | -5.9 | 8.2 | i | -11.8 | /
COc1ccc(Nc2nc3ccccc3nc2NS(=O)(=O)c2ccc(NC(C)=O)cc2)cc1 | -1.4 | 14.3 | i | -8.2 | /
CC(C)c1cc(NCCN2CCOCC2)n2c(nc3ccccc32)c1C#N | -10.8 | 37.7* | i | 4.5 | i
O=C(NC(=S)NC1C2CC3CC(C2)CC1C3)c1ccccc1 (stereo not drawn) | -3.1 | 0.3 | i | -0.1 | /
O=C(NCc1ccccc1)c1cccc(NC(=O)C2CCCC2)c1 | -5.7 | -1.4 | i | -9.6 | /
CCOc1ccc2c(c1)C(N(CCN1CCOCC1)C(=O)Nc1ccccc1)CC(C)(C)O2 (stereo not drawn) | -4.1 | -2.8 | i | 0.0 | /
CC(=O)N1CCN(c2ccc(Nc3ncnc4c3oc3ccccc34)cc2)CC1 | -6.5 | 11.9 | i | 2.3 | /
Cc1ccc(O)c(C(=O)c2cnn(C(=O)Cc3csc(C)n3)c2)c1 | -0.8 | 26.2 | i | 12.1 | /
O=C(NC1CCCCCC1)c1c(O)nc2sccn2c1=O | -5.9 | 4.3 | i | 2.8 | /
COc1ccc(C2NC(=O)c3ccccc3O2)c(OC)c1OC (stereo not drawn) | -4.3 | 44.9* | i | -17.3 | i
CCOC(=O)Cc1csc(NC(=O)/C=C/c2ccc(Cl)cc2)n1 | -3.0 | 37.7* | i | 8.9 | i
CCc1ccc(N=C2NC(=O)/C(=C/c3cc(OC)c(O)c(OC)c3)S2)cc1 | 2.7 | -9.9 | / | 4.0 | /
COC(=O)C1C(O)=C(C=Nc2cccc3ccccc23)C(=O)CC1(C)C (stereo not drawn) | -16.5 | 40.5* | i | -6.2 | +
O=C1NC(=O)c2cc3ccccc3cc21 | -8.9 | 48.0* | i | -3.9 | +
Oc1ccc(Nc2ncnc3c2oc2ccccc23)cc1 | 1.6 | 14.4 | i | 0.1 | /
CCCN(C(=O)CCSc1ccc(F)cc1)c1c(N)n(Cc2ccccc2)c(=O)[nH]c1=O | -1.4 | -7.8 | i | -2.4 | /
CCOc1ccc(NC(=O)CCc2nnc3ccc(N4CCC5(CC4)OCCO5)nn23)cc1 | 4.1 | 0.2 | i | -5.8 | /
Cc1cc(OC(C)C(=O)N2CCN(c3ccc(F)cc3)CC2)c2c(C)cc(=O)oc2c1 (stereo not drawn) | -3.7 | 20.8 | i | 6.6 | /
N#Cc1ccc(-c2ccc(OCC(=O)Nc3cccnc3)cc2)cc1 | -14.0 | 37.9* | i | -5.5 | i
Cc1ccc(C(=O)Nc2nc(=O)[nH]s2)cc1 | -1.4 | -2.2 | i | 4.4 | /
